Inconclusive results are not listed. The source made the active and inactive calls. How the source made its calls, unless noted: active means hit-call score of the fitted dose curve at least 0.9, where 1 is the maximum; inactive means score below 0.9.
Assays:
[1] = molecular target: Retinoic acid receptor RXR-alpha (Homo sapiens) (UniProt P19793); test: OT_NURR1_NURR1RXRa_0480: Odyssey Thera (OT) 8-hour HEK293T Protein Complementation Assay for Nurr1/retinoid X receptor (RXR) (AID 2283385; active means hit-call score of the fitted dose curve at least 0.9, where 1 is the maximum)
Method in brief: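 HEK293T cells expressing Nurr1 and RXRα fused to reporter fragments (protein-fragment complementation); fluorescence measured 8 h after dosing. Gain of signal fitted relative to DMSO.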

[2] = BSK_3C_TissueFactor: BioMAP Diversity Plus: 3C Assay for Tissue Factor Biomarker Activity (AID 2282997); conditions: BioMAP 3C HUVEC, tissue factor biomarker readout; actives raise or lower the signal
Method in brief: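 Dosing of human umbilical vein endothelial cells preceded a 24 h incubation. Tissue Factor was then read by ELISA, with increases and decreases both scored relative to DMSO controls.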

[3] = BSK_3C_uPAR: BioMAP Diversity Plus: 3C Assay for Urokinase-type plasminogen activator receptor (uPAR) Biomarker Activity (AID 2282998); conditions: BioMAP 3C HUVEC, uPAR biomarker ELISA; actives raise or lower the signal
Method in brief: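 Primary human umbilical vein endothelial cells, 3C system; surface uPAR measured by ELISA 24 h after dosing. Cytotoxicity via SRB total protein in parallel cultures; bidirectional fit against DMSO.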

[4] = BSK_3C_VCAM1: BioMAP Diversity Plus: 3C Assay for Vascular cell adhesion molecule 1 (VCAM1) Biomarker Activity (AID 2282999); conditions: BioMAP 3C HUVEC, VCAM1 ELISA, cytokine-stimulated; actives raise or lower the signal
Method in brief: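 Human umbilical vein endothelial cells (3C system), biomarker read by ELISA 24 h after dosing; bidirectional fit against DMSO baseline. Cytotoxicity tracked by SRB total-protein staining in parallel cultures at biomarker time.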

[5] = BSK_4H_Eotaxin3: BioMAP Diversity Plus: 4H Assay for Eotaxin 3 Biomarker Activity (AID 2283000); conditions: primary human endothelial cells (HUVEC); actives raise or lower the signal
Method in brief: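 Human umbilical vein endothelial cells (BSK_4H system) dosed with test chemical; Eotaxin-3 (CCL26) measured by ELISA 24 h after dosing. Bidirectional curve fitting relative to DMSO negative control as baseline.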

[6] = read-out: Intercellular Adhesion Molecule 1 (ICAM1), ICAM1 (gene 3383); test: BSK_3C_ICAM1: BioMAP Diversity Plus: 3C Assay for Intercellular Adhesion Molecule 1 (ICAM1) Biomarker Activity (AID 2283003); conditions: primary human endothelial cells (HUVEC); actives raise or lower the signal
Method in brief: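 HUVEC primary cells stimulated under 3C conditions; ICAM1 measured by ELISA 24 h after compound dosing. Curves fitted bidirectionally against the DMSO baseline. Overt cytotoxicity checked by SRB staining of parallel cultures.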

[7] = read-out: Interleukin-1 alpha (IL1a), IL1A (gene 3552); test: BSK_BE3C_IL1a: BioMAP Diversity Plus: BE3C Assay for Interleukin-1 alpha (IL1a) Biomarker Activity (AID 2283016); conditions: primary human bronchial epithelial cells; actives raise or lower the signal
Method in brief: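 Human primary bronchial epithelial cells, 24 h chemical exposure; IL-1a quantified by ELISA, fitted bidirectionally against DMSO. Cytotoxicity assessed in parallel by SRB total-protein staining at the time of measurement.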

[8] = read-out: Monocyte Chemoattractant Protein-1 (MCP1), CCL2 (gene 6347); test: BSK_3C_MCP1: BioMAP Diversity Plus: 3C Assay for Monocyte Chemoattractant Protein-1 (MCP1) Biomarker Activity (AID 2283017); conditions: primary human endothelial cells (HUVEC); actives raise or lower the signal
Method in brief: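 MCP-1 was measured by ELISA 24 h after dosing in primary HUVEC 3C cultures and fitted in both directions relative to DMSO; cytotoxicity was checked by SRB total-protein staining in parallel wells.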

[9] = read-out: Monocyte Chemoattractant Protein-1 (MCP1), CCL2 (gene 6347); test: BSK_4H_MCP1: BioMAP Diversity Plus: 4H Assay for Monocyte Chemoattractant Protein-1 (MCP1) Biomarker Activity (AID 2283018); conditions: primary human endothelial cells (HUVEC); actives raise or lower the signal
Method in brief: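 Human umbilical vein endothelial cells (4H system) exposed to chemicals for 24 h in 96-well format. MCP-1 measured by ELISA; bidirectional fitting against DMSO, with SRB total-protein staining in parallel cultures for cytotoxicity.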

[10] = read-out: Human Leukocyte Antigen - DR isotype (HLADR), HLA-DRA (gene 3122); test: BSK_3C_HLADR: BioMAP Diversity Plus: 3C Assay for Human Leukocyte Antigen - DR isotype (HLADR) Biomarker Activity (AID 2283019); conditions: primary human endothelial cells (HUVEC); actives raise or lower the signal
Method in brief: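 Bidirectional fitting against DMSO was applied to the HLA-DR ELISA signal from human umbilical vein endothelial cells, 24 h post-dose. Cytotoxicity came from parallel SRB total-protein staining; 3C proliferation was counted by SRB at 48 h.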

[11] = read-out: Interleukin-8 (IL8), CXCL8 (gene 3576); test: BSK_3C_IL8: BioMAP Diversity Plus: 3C Assay for Interleukin-8 (IL8) Biomarker Activity (AID 2283020); conditions: primary human endothelial cells (HUVEC); actives raise or lower the signal
Method in brief: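 Primary human umbilical vein endothelial cells were dosed for 24 h. IL-8 was quantified by ELISA and fitted bidirectionally against DMSO. Cytotoxicity was assessed in parallel cultures by SRB staining at 560 nm.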

[12] = read-out: Monokine induced gamma interferon (MIG), CXCL9 (gene 4283); test: BSK_3C_MIG: BioMAP Diversity Plus: 3C Assay for Monokine induced gamma interferon (MIG) Biomarker Activity (AID 2283021); conditions: primary human endothelial cells (HUVEC); actives raise or lower the signal
Method in brief: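 HUVEC primary endothelial cultures dosed with chemical; MIG quantified by ELISA at 24 h. Data fitted bidirectionally against DMSO control, with parallel SRB total-protein staining for cytotoxicity.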

[13] = BSK_3C_SRB: Viability Assessment in the BioMAP Diversity Plus: 3C Assay (AID 2283023); conditions: primary human endothelial cells (HUVEC);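 further: fitted both ways against DMSO so a hit may be signal rise or drop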
Method in brief: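 Cytotoxicity readout in parallel HUVEC 3C cultures: after 24 h compound exposure, cells fixed with 10% TCA, stained with 0.1% SRB and read at 560 nm. Gain or loss relative to DMSO fitted.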

[14] = read-out: Matrix Metallopeptidase 1 (MMP1), MMP1 (gene 4312); test: BSK_BE3C_MMP1: BioMAP Diversity Plus: BE3C Assay for Matrix Metallopeptidase 1 (MMP1) Biomarker Activity (AID 2283024); conditions: primary human bronchial epithelial cells; actives raise or lower the signal
Method in brief: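 Human primary bronchial epithelial cells (BE3C system) dosed for 24 h; MMP-1 quantified by ELISA. Bidirectional fit against DMSO; cytotoxicity tracked in parallel cultures by SRB total-protein staining.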

[15] = BSK_4H_SRB: Viability Assessment in the BioMAP Diversity Plus: 4H Assay (AID 2283027); conditions: primary human endothelial cells (HUVEC);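 further: cells exposed to compound for 24 h before staining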;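 on AC50: curves fitted both ways versus DMSO so AC50 may be loss or gain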
Method in brief: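 Human umbilical vein endothelial cells, 24 h after chemical dosing; total protein measured by 0.1% sulforhodamine B staining after 10% TCA fixation, read at 560 nm. Bidirectional fitting against DMSO.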

[16] = BSK_BE3C_SRB: Viability Assessment in the BioMAP Diversity Plus: BE3C Assay (AID 2283028); conditions: primary human bronchial epithelial cells
Method in brief: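 Cytotoxicity read-out: SRB (0.1%) staining of TCA-fixed (10%) human lung bronchial epithelial cells, absorbance 560 nm, 24 h post-dosing. Curves fitted both directions relative to DMSO.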

[17] = read-out: Matrix Metallopeptidase 1 (MMP1), MMP1 (gene 4312); test: BSK_hDFCGF_MMP1: BioMAP Diversity Plus: hDFCGF Assay for Matrix Metallopeptidase 1 (MMP1) Biomarker Activity (AID 2283064); conditions: primary human foreskin fibroblasts; actives raise or lower the signal
Method in brief: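 Primary human foreskin fibroblasts exposed to chemicals for 24 h; MMP1 measured by ELISA. Cytotoxicity tracked by SRB staining in parallel cultures; bidirectional fit relative to DMSO.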

[18] = read-out: E-selectin (Homo sapiens) (UniProt P16581); test: BSK_SAg_Eselectin: BioMAP Diversity Plus: SAg Assay for Eselectin Biomarker Activity (AID 2283091); conditions: primary human HUVEC with PBMC; actives raise or lower the signal
Method in brief: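 Cell-surface E-selectin is read by ELISA at 24 h in the SAg co-culture of HUVEC and PBMC. Curves are fitted in both directions relative to DMSO. Parallel SRB total-protein staining tracks overt toxicity.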

[19] = BSK_SAg_PBMCCytotoxicity: PBMC Cytotoxicity Assessment in the BioMAP Diversity Plus: SAg Assay (AID 2283093); conditions: primary human HUVEC with PBMC;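 further: PBMC viability measured as Alamar Blue reduction fluorescence at 546/580 nm; fitted both ways against DMSO so a hit may be loss or gain of signal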;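 on AC50: PBMC superantigen activated with SEB plus TSST-1 one hour after compound addition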
Method in brief: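 HUVEC/PBMC co-culture; PBMC exposed to chemical 1 h before SEB and TSST-1 activation (20 ng/mL each), incubated 90 h, then Alamar Blue 6 h, fluorescence 546/580 nm. Bidirectional fit versus DMSO baseline.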

[20] = read-out: Interleukin-8 (IL8), CXCL8 (gene 3576); test: BSK_SAg_IL8: BioMAP Diversity Plus: SAg Assay for Interleukin-8 (IL8) Biomarker Activity (AID 2283094); conditions: primary human HUVEC with PBMC; actives raise or lower the signal
Method in brief: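 Human umbilical vein endothelial cells co-cultured with PBMC, stimulated with superantigen; IL-8 measured by ELISA 24 h after chemical dosing. Bidirectional fitting versus DMSO; SRB staining in parallel cultures tracks cytotoxicity.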

Measured: AC50

E-selectin (Homo sapiens), sequence (P16581 whole entry, looked up): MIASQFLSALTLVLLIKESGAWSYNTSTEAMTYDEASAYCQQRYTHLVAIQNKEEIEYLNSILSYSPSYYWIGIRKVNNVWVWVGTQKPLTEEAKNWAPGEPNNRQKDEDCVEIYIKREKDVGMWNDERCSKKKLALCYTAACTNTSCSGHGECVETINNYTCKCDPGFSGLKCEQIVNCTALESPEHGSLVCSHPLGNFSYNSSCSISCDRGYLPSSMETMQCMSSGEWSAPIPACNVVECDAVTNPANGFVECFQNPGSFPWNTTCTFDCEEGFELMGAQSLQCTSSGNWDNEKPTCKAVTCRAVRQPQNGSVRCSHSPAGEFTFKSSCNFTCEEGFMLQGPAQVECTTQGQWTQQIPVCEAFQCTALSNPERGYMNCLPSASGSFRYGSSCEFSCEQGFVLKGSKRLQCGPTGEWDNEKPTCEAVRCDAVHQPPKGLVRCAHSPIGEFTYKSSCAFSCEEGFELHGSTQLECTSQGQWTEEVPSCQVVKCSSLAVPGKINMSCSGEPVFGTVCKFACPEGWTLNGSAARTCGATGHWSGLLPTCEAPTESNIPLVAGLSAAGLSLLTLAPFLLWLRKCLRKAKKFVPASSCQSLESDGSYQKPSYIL
Retinoic acid receptor RXR-alpha (Homo sapiens), sequence (P19793 whole entry, looked up, the tested form may be a part): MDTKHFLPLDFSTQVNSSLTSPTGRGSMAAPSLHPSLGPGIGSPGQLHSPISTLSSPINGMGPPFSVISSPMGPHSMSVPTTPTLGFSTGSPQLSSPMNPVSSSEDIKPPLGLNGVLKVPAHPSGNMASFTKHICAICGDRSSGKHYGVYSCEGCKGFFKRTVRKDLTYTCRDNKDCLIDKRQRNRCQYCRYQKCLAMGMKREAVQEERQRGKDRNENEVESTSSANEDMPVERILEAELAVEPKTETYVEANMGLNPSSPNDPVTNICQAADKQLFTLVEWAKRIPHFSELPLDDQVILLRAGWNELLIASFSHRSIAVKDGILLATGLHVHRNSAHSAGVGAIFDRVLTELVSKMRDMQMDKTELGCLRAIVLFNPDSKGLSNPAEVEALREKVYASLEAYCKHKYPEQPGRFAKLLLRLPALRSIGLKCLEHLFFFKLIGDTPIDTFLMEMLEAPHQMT

Cc1cc(O)cc(C)c1Cl
inactive: [1]

COC(=O)[C@]1(C)CCC[C@@]2(C)[C@H]1CC=C1C=C(C(C)C)CC[C@@H]12
active: [1] 71.6 µM

Sc1nc2ccccc2s1
active: [2] 1.09 µM | [5] 3.97 µM | [7] 0.0847 µM
inactive: all other assays above

Cc1cc(-n2nc3ccc(Cl)cc3n2)c(O)c(C(C)(C)C)c1
active: [13] 0.342 µM
not listed: [1]
inactive: all other assays above

O=C(Oc1ccccc1)c1ccccc1
active: [1] 75.8 µM

CCCCC(CC)COC(=O)CS (stereo not given)
active: [1] 50 µM

CC(C)CC(=O)CC(C)CC(C)C (stereo not given)
inactive: [11] | [12] | [16] | [17] | [18] | [20]
active: [2] 36 µM | [3] 30.9 µM | [4] 35.1 µM | [5] 33.8 µM | [6] 35.2 µM | [7] 31.5 µM | [8] 31.2 µM | [9] 31.1 µM | [10] 35.3 µM | [13] 35.2 µM | [14] 20 µM | [15] 33.7 µM | [19] 33.3 µM

C=C1CC[C@H]2C[C@@H]1C2(C)C
inactive: [1]

CCCCCCC(O)CCCCCCCCCCC(=O)OC (stereo not given)
active: [9] 8.39 µM | [14] 3.22 µM
not listed: [1]
inactive: all other assays above

CN(C)CCC(c1ccc(Cl)cc1)c1ccccn1 (stereo not given)
active: [9] 12 µM
not listed: [1]
inactive: all other assays above

Cc1cc(C)c(S(=O)(=O)O)cc1N=Nc1cc(S(=O)(=O)O)c2ccccc2c1O
inactive: [1]

CCCCCCCCCC/C=C/C1CC(=O)OC1=O (stereo not given)
active: [7] 20 µM
not listed: [1]
inactive: all other assays above

O=C(C(=O)c1ccccc1)c1ccccc1
active: [13] 0.194 µM | [14] 0.048 µM
not listed: [1]
inactive: all other assays above

O=C(O)/C=C\C(=O)O
inactive: [1]

Cc1cccnc1
not listed: [1]
inactive: all other assays above
